# Source: PubChem BioAssay
# Rab9 promoter act – activates the Rab9 promoter; Huh7 Rab9 promoter-luciferase reporter, luminescence, 24 h; 320,000 compounds, 2.8% hits; Potency, µM (series often up to 9.22 µM), without a hit: top-dose activation, negative = inhibition, usual class: activators; AID 485297; note: % of control where 0% means no effect; nearly all actives have a fitted effect of over 60% in size
#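 Steps: seed 1500 Huh7 Rab9-luc cells per well, rest 2 h at 37 °C; add compound in DMSO; incubate 24 h; add luciferase reagent, 10 min ambient; read luminescence.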
# ELG1 genotox – induces genotoxicity in HEK293T cells with luciferase-tagged ELG1. HEK293T ELG1-luciferase reporter, luminescence, 16 h. Potency, µM (series often up to 46 µM), for the others: at the top dose activity change, positive = activation, most hits filed as activators. 330,000 compounds, 1.3% hits; note: % of control where 0% means no effect; nearly all actives have a fitted effect of over 60% in size
#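 Screening used a luciferase reporter fused to human ELG1 in HEK293T cells. Luminescence was read on a CCD plate imager after 16 hr exposure and 30 min ONE-Glo incubation.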
# FLuc modulator – inhibits or activates purified firefly luciferase, miR-21 counter-screen; P08659; purified FLuc, Km substrates, luminescence inhibition; Potency, µM (top dose mostly 57.5 µM), for inactives: at the highest dose activity change, negative = inhibition, usual class: inhibitors; 360,000 compounds, 6.9% hits; AID 588342;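 note: plate controls were vehicle for no effect and reference inhibitor for full effect; nearly all actives have a fitted effect of over 55% in size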
# Target sequence (P08659 whole entry, looked up): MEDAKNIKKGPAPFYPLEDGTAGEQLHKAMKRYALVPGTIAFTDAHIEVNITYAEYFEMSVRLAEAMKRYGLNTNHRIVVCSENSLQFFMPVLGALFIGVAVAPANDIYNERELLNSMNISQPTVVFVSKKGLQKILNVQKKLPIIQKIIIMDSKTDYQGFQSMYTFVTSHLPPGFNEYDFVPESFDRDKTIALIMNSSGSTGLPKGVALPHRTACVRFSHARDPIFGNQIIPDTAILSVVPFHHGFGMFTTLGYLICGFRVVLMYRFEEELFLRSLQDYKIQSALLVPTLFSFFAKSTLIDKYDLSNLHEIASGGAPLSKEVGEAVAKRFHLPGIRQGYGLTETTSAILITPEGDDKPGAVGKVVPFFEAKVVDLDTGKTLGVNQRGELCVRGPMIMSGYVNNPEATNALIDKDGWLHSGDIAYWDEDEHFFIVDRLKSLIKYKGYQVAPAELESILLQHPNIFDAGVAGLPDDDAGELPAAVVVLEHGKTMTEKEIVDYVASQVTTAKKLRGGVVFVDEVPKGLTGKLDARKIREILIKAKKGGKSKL
#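 Biochemical qHTS of compounds, final roughly 60 µM downward over six points, against 10 nM purified firefly luciferase using Km concentrations of substrates (10 uM D-luciferin, 10 uM ATP) in Tris acetate pH 7.5 buffer; luminescence output.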
# SMN2 splice up – SMN2 splice variant enhancement; 210,000 compounds, 2.8% hits; Potency, µM (titrated, usually from 46.1 µM), for inactives: at the highest dose activity change, positive = activation, most hits filed as activators; HEK293 SMN2-luciferase splicing reporter, luminescence, 30-36 h; note: % of control where 0% means no effect; nearly all actives have a fitted effect of over 55% in size
#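 HEK293 cells carry an SMN2 minigene-luciferase reporter in which exon 7 inclusion puts luciferase in frame. Cells were seeded at 2000 cells/well, attached for 10-12 hours, then exposed to compounds for 30-36 hours at 37C before ONE-Glo luminescence.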
# NPC1 prom act – NPC1 promoter activation. Huh7 NPC1 promoter luciferase reporter, 24 h. Potency, µM (series often up to 9.22 µM), for inactives: at the highest dose activation, usual class: activators. 320,000 compounds, 2.4% hits; note: % of control where 0% means no effect; nearly all actives have a fitted effect of over 60% in size
#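 Cells: Huh7 expressing luciferase under the NPC1 promoter, 1500/well. Seeded 2 h, compound added, incubated 24 h at 37 °C. Luciferase reagent, 10 min ambient, then luminescence.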
# Luc counter – Kinase-Glo luciferase inhibition (counter-screen). Potency, µM (series often up to 38.3 µM), for the others: at the top dose activity change, negative = inhibition, most hits filed as inhibitors. Q27757. Kinase-Glo luciferase, ATP luminescence, 8 min. 200,000 compounds, 0.28% hits; note: % is set by controls: 0 for no effect and ±100 for the full control effect; nearly all actives have a fitted effect of over 60% in size
#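 Recombinant Kinase-Glo luciferase, 10 uM ATP (linear range), luciferin; imidazole pH 7.2 / KCl / MgCl2 / Tween / BSA buffer; 8 min RT; luminescence.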
# * hit, by the source's call; ? = inconclusive; . = no result shown; [ ] = another dose, or the depositor's remark. A selection: hits, their analogues and other compounds. The true share with any hit is near 7.3%. Calls come from the whole dose curve; as a rule, active = well fitted curve in the direction sought with a large enough effect; inconclusive = small, poorly fitted or top-dose-only effect, or another doubt; inactive = no such curve, though single readings can be large; an effect the other way counts as inactive or inconclusive. Potency is the fitted concentration of half-maximal effect.
SMILES,Rab9 promoter act,ELG1 genotox,FLuc modulator,SMN2 splice up,NPC1 prom act,Luc counter
Cc1ccc(OCCOc2ccc(Br)cc2)c([N+](=O)[O-])n1,?,?,9.53µM*,11.2µM*,?,-1.6%
Oc1oc(-c2ccco2)nc1C=Nc1cccc(Cl)c1,-6.5%,-3.6%,15.1µM*,-15.6%,0.5%,-1.7%
O=C(Nc1ccc(N2CCCCC2)cc1)c1cncc(Br)c1,?,4.0%,6.01µM*,?,3.55µM*,-7.6%
O=C(Cc1ccc(NC(=O)N2CCCCc3ccccc32)cc1)NCc1ccccc1,.,.,-17.1%,.,.,.
CN(C)c1ccc(/C=C(/NC(=O)c2ccccc2)C(=O)NCCCn2ccnc2)cc1,-0.8%,0.6%,4.78µM*,.,-2.9%,.
O=C1c2ccc(O)c(O)c2C(=O)c2c(O)ccc(O)c21,.,.,.,-16.3%,.,-19.5%
CCCCNC(=O)c1cc(-c2ccc(OC)c(OC)c2)on1,16.2%,12.3%,-11.0%,-2.0%,14.0%,0.9%
COc1cc(N=Nc2cccc(S(N)(=O)=O)c2)c2ccccc2c1N,-3.0%,?,19µM*,?,10.2%,-1.9%[7.66 µM]
CCn1nc(C)cc1C(=O)Sc1ccc(C)cc1,-4.1%,0.0%,16.9µM*,.,-1.3%,.
Cc1ccc(F)cc1NC(=O)Cn1c(=O)nc(-c2ccccc2F)c2cc(Cl)ccc21,.,.,0.1%,.,.,.
Nc1nc(Cl)nc2c1ncn2[C@@H]1O[C@H](COP(=O)(O)OP(=O)(O)OP(=O)(O)O)[C@H](O)[C@H]1O,.,.,.,-10.2%,.,-24.6%
O=C1NC(=Nc2ccc(Cl)cc2)/C(=C/c2ccco2)S1,-2.1%,10.0%,-13.3%,?,-2.1%,-1.9%
Cc1cccc(C)c1NC(=O)c1nc(SC(C)C)ncc1Cl,.,.,-10.3%,-6.7%,.,.
CC(=O)c1sc(NC(=O)c2cccs2)nc1C,?,13.9%,9.53µM*,.,28.5%,.
O=C(/C=C/c1ccccc1)OCc1cncs1,?,?,26.9µM*,7.2%,29.5%,0.4%
Cc1cc(C)n(-c2nc(-c3ccccc3)cs2)n1,?,18.4µM*,9.53µM*,22.9%,26.3%,-3.9%
CC(=O)n1cc(/C=C2/N=C(c3ccccc3)OC2=O)c2ccccc21,-0.7%,0.6%,5.36µM*,-2.1%,-2.3%,3.4%
Cc1ccc(NC(=O)c2cccc(NC3=NC4CS(=O)(=O)CC4S3)c2)cc1C (centres undefined),-4.1%,4.4%,13.5µM*,.,1.3%,.
O=C1c2ccccc2CCC1C(O)c1ccccn1 (centres undefined),9.6%,-2.5%,15.1µM*,.,6.4%,.
Cc1ccnc(SCC(=O)c2cccs2)n1,3.16µM*,?,?,?,3.55µM*,-18.4%
CC(C)c1ccc(/C=c2\sc3nc(-c4ccncc4)nn3c2=O)cc1,16.9%,3.7%,2.39µM*,6.9%,20.3%,-3.5%
Cc1ccc(C(=O)Nc2ccc(C(=O)N/N=C/c3ccncc3)cc2)cc1,13.2%,-10.4%,-2.1%,2.6%,-11.9%,-0.4%
CCOc1ccc(S(=O)(=O)NCC(c2ccco2)S(=O)(=O)c2cccs2)cc1 (centres undefined),.,.,-2.0%,.,.,.
CCOc1ccc(-c2cc(CCCC(=O)NCCc3ccc(SC)cc3)no2)cc1,.,.,12µM*,11.8%,.,.
CC(C)(C)C(=O)CSc1ncnc2c1cnn2-c1ccccc1,0.631µM*,?,1.2µM*,.,0.708µM*,.
SMILES,Rab9 promoter act,ELG1 genotox,FLuc modulator,SMN2 splice up,NPC1 prom act,Luc counter
O=C(Nc1ccccc1)OCc1cncs1,20.4%,8.0%,-10.7%,9.1%,5.6%,-8.0%
COc1ccc(NC(=O)c2cc3c(=O)n(Cc4cccnc4)ccc3nc2C)c(OC)c1,.,.,2.4%,.,.,.
CCOC(=O)c1ccc(NC(=O)CCc2c(C)nc3c(c(C)nn3-c3ccccc3)c2C)cc1,.,.,-1.0%,5.3%,.,.
CN(C)S(=O)(=O)c1ccc(C(=O)NCCSc2c(-c3ccc(Br)cc3)[nH]c3ccccc23)cc1,.,.,1.1%,-9.9%,.,.
COc1ccc(C(=O)C2CCCN(Cc3cc(C)c(O)c(C)c3)C2)c(OC)c1 (centres undefined),-7.3%,-3.4%,-1.2%,.,-9.1%,.
CCN(CC)C(=O)Cn1c(=O)n(Cc2ccc(C(=O)NCCc3ccc(OC)c(OC)c3)cc2)c(=O)c2ccccc21,.,.,-17.4%,6.4%,.,.
